# From PubChem BioAssay AID2283234 (EPA ToxCast)
# Records with an inconclusive call do not appear. Calls of active or inactive are those of the source. How the source made its calls: active means hit-call score of the fitted dose curve at least 0.9, where 1 is the maximum; inconclusive means response in the unintended direction; inactive means score below 0.9.
# Biological target: human Dual Specificity Styrosine-Phosphorylation-Regulated Kinase 1A (DYRK1a), DYRK1A (gene 1859) (UniProt Q13627)
# Assay: NVS_ENZ_hDYRK1a: NovaScreen (NVS) Enzymatic Assay for human Dual Specificity Styrosine-Phosphorylation-Regulated Kinase 1A (DYRK1a)
# Procedure: NVS_ENZ_hDYRK1a is a biochemical, single-readout assay that uses extracted gene-proteins in a cell-free assay. Measurements were taken 1 hour after chemical dosing in a 96-well plate.NVS_ENZ_hDYRK1a is one of one assay component(s) measured or calculated from the NVS_ENZ_hDYRK1a assay. It is designed to make measurements of enzyme activity, a form of enzyme reporter, as detected with fluorescence intensity signals by Fluorescence and electrophoretic mobility shift technology.Data from the assay component NVS_ENZ_hDYRK1a was analyzed into 1 assay endpoint. This assay endpoint, NVS_ENZ_hDYRK1a, was analyzed in the positive analysis fitting direction relative to DMSO as the negative control and baseline of activity. Using a type of enzyme reporter, loss-of-signal activity can be used to understand changes in the enzymatic activity as they relate to the gene DYRK1A. Furthermore, this assay endpoint can be referred to as a primary readout, because this assay has produced multiple assay endpoints where this one serves a enzymatic activity function. To generalize the intended target to other relatable targets, this assay endpoint is annotated to the kinase intended target family, where the subfamily is dual-specific kinase.
# Binding assays used specific radioligands (tritiated, iodinated) with non-radioactive competitive displacement ligands in agonist or antagonist protocols (as indicated) and various reference compounds and inhibitors to titrate specific binding to receptors and transporters. Most enzyme assays (CYPs, kinases, phosphatases, proteases, HDACs) used recombinant protein and specific substrates (fluorescence mostly, some colorimetric and radioactive) and inhibitors, followed by a biochemical separation of substrate and product. All assays for the biochemical HTS were initially run in duplicate at a single concentration (10 uM for CYP450 assays and 25 uM for all others). […] Each assay was run with positive and negative controls, and concurrent controls on every plate. The follow-up (secondary) screen tested active chemical-pairs in concentration series, as well as a few additional assays not tested in the primary screen, some selected negative inactives, and several cases re-run in the concentration series for confirmatory purposes.
Structure (SMILES),outcome,AC50
N#Cc1c(Cl)c(Cl)c(Cl)c(C#N)c1Cl,inactive,
CCN(CC)C(=O)SCc1ccc(Cl)cc1,inactive,
COc1cc(OC)nc(NC(=O)NS(=O)(=O)c2cc(NC=O)ccc2C(=O)N(C)C)n1,inactive,
COP(N)(=O)SC (stereo not drawn),inactive,
CC1=NNC(=O)N(/N=C/c2cccnc2)C1,,13.5 µM (active)
O=C(Nc1ccccc1)Nc1cnns1,inactive,
O=C(Nc1ccccc1)Nc1ccnc(Cl)c1,,25 µM (active)
N#Cc1c[nH]cc1-c1cccc2c1OC(F)(F)O2,inactive,
CN(C)[C@@H]1C(=O)C(C(N)=O)=C(O)[C@@]2(O)C(=O)C3=C(O)c4c(O)cccc4[C@@](C)(O)[C@H]3[C@H](O)[C@@H]12,,16.7 µM (active)
CNC(=O)ON=C(SC)C(=O)N(C)C,inactive,
O=C(O)c1nc(Cl)ccc1Cl,inactive,
Nc1c(Cl)cc([N+](=O)[O-])cc1Cl,,14.7 µM (active)
CCCCOC(=O)c1ccccc1C(=O)OCCCC,inactive,
